Experimental data reported in PubChem BioAssay (NCATS).
Inconclusive results are not listed. Activity calls are given as the source filed them. Unless noted, calls follow the shape of the dose curve; as a rule, active = well fitted curve in the direction sought with a large enough effect; inconclusive = small, poorly fitted or top-dose-only effect, or another doubt; inactive = no such curve, though single readings can be large; an effect the other way counts as inactive or inconclusive.

What was measured:
[1] = qHTS Assay for Identification of Small Molecule Antagonists for NFkB Signaling Pathway (AID 895; active = well fitted inhibition curve with a large enough effect in the signal ratio, with a control signal flat, not every such curve was filed as active; the % refers to the signal ratio; also: % is scaled to controls: 0 for no effect and ±100 for the full control effect)
Procedure, shortened: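 Beta-lactamase reporter read-out (460 and 530 nm emission ratio, 405 nm excitation, 2 hrs substrate loading RT) after 5 hr stimulation with 10 pM TNF alpha in compound-treated NFkB-bla ME-180 cells in low-serum medium.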

[2] = qHTS Assay for Identification of Small Molecule Agonists for Thrombopoietin (TPO) Signaling Pathway (AID 917); also: % is scaled to controls: 0 for no effect and ±100 for the full control effect
Procedure, shortened: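 Murine Ba/F3 cells expressing human TPO receptor and GPIIb-promoter luciferase, IL-3-starved overnight, given compound plus TPO at 26 pM (EC50). After 24 h at 37 C, 5% CO2, luminescence read.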

[3] = target: Muscarinic acetylcholine receptor M1 (Rattus norvegicus) (UniProt P08482); test: qHTS Assay for Antagonists of Acetylcholine Muscarinic M1 Receptor: Measurement of IP-One Response (AID 944); also: nearly all actives have a fitted effect of over 75% in size
Muscarinic acetylcholine receptor M1 (Rattus norvegicus), sequence (P08482 whole entry, looked up): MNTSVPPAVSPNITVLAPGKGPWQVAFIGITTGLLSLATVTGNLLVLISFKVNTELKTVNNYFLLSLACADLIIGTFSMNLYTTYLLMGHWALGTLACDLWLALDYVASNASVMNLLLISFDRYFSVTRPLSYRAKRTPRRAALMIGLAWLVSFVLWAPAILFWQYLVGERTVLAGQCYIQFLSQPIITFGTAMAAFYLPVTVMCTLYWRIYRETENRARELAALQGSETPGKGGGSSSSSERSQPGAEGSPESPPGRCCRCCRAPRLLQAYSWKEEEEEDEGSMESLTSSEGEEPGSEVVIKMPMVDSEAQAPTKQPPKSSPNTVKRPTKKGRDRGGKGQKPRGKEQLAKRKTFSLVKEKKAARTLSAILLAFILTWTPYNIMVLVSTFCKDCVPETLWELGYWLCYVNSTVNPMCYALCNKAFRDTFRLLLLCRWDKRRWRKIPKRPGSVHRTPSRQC
Procedure, shortened: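 CHO cells stably expressing rat M1, pretreated 10 min with compound, then stimulated 30 min with carbachol at EC80 (200 nM) in LiCl-containing buffer pH 7.4; IP1 accumulation read by HTRF competition (665/620 nm).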

[4] = target: Pyruvate kinase (Leishmania mexicana) (UniProt Q27686); test: qHTS Validation Assay for Inhibitors of Leishmania Mexicana Pyruvate Kinase (AID 945);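 also: 0% = DMSO only neutral control wells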
Pyruvate kinase (Leishmania mexicana), sequence (Q27686 2-499 E452W): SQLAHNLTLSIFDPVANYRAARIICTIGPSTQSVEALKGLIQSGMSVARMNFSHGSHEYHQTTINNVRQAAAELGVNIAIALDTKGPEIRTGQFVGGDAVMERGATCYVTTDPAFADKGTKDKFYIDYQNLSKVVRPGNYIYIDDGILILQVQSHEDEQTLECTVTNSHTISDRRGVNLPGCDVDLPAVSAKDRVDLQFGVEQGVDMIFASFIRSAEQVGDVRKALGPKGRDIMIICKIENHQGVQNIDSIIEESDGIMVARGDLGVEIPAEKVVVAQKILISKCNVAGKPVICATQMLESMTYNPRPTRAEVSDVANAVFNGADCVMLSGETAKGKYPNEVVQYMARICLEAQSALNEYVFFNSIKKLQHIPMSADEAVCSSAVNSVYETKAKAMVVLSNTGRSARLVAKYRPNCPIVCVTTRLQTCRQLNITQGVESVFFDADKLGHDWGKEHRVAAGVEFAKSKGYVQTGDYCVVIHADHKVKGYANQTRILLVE
Procedure, shortened: (§1)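 Pyruvate kinase activity of E451W LmPYK (0.2 nM) was followed as ATP output after 1 h at room temperature with 0.5 mM PEP and 0.1 mM ADP, detected by PKLight luminescence.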

[5] = target: Pyruvate kinase PKM (Homo sapiens) (UniProt P14618); test: qHTS Assay for Activators of Human Muscle Pyruvate Kinase (AID 954; active = well fitted curve in the direction sought with a large enough effect, not every such curve was filed as active;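 also: 0% = uninhibited enzyme and -100% = no enzyme or full thiadiazolimine inhibition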)
Pyruvate kinase PKM (Homo sapiens), sequence (P14618 whole entry, looked up): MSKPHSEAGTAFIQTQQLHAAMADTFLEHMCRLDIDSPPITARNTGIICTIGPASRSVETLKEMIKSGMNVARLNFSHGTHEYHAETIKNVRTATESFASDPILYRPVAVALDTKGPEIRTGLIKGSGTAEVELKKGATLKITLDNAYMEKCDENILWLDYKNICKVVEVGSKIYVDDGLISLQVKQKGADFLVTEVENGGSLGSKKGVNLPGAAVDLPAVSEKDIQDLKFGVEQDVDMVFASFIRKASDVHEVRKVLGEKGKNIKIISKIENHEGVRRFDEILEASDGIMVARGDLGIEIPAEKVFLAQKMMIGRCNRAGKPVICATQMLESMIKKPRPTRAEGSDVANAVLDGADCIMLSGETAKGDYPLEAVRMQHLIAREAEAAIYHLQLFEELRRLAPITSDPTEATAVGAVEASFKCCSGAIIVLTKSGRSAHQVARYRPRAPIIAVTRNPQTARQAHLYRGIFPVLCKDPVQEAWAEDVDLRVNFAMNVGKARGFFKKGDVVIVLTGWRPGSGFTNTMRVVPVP
Procedure, shortened: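 Purified human PKM2 (0.1 nM) with 0.5 mM PEP (Km) and 0.1 mM ADP in 50 mM imidazole pH 7.2, KCl, MgCl2, 1 h at room temperature; ATP formed read by coupled luciferase luminescence. Normalized to no-enzyme/110 uM thiadiazolimine inhibition; 0.3 nM enzyme column for activation.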

[6] = target: Cytochrome P450 2C19 (Homo sapiens) (UniProt P33261); test: qHTS Assay for Inhibitors and Substrates of Cytochrome P450 2C19 (AID 899); also: % is scaled to controls: 0 for no effect and ±100 for the full control effect; nearly all actives have a fitted effect of over 60% in size
Cytochrome P450 2C19 (Homo sapiens), sequence (P33261 whole entry, looked up): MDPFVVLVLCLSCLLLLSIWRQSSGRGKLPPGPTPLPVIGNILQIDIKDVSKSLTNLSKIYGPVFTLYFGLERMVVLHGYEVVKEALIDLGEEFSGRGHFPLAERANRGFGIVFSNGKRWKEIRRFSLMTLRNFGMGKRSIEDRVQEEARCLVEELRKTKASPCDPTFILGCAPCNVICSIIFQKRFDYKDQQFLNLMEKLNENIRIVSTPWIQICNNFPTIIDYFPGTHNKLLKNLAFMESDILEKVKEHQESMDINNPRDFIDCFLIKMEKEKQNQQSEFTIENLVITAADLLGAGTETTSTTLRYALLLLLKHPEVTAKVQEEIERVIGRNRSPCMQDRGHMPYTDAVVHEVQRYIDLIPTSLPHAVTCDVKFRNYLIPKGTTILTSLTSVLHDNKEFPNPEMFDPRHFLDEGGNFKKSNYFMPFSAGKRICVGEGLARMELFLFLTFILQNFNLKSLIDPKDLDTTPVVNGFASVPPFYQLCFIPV
Procedure, shortened: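 5nM enzyme + 10uM Luciferin-H EGE (=KM), 50mM KPO4; cpd pin-transferred, 10 min 37C; NADPH regen, 60 min 37C; stopped w/ luciferin detection reagent, 20 min; luminescence. Normalized to 57uM ketoconazole (AC100).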

[7] = Confirmation and Secondary Assay for Modulators of Hemoglobin Beta Chain Splicing at IVS2 654 locus (AID 910);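 also: HeLa cells stably carrying EGFP split by mutant beta-globin IVS2-654 intron; per-well total GFP intensity by laser scanning cytometry after 2-day treatment; % of control where 0% means no effect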
Procedure, shortened: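 Readout: per-well total peak green fluorescence (488 nm ex, 500–520 nm em) from objects 5–250 µm, reflecting correct splicing of an EGFP-654 reporter. Compounds were applied for 2 days at 37 °C to overnight-plated HeLa EGFP-654 cells; controls were DMSO and 500 nM IVS2-654 PNA.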

[8] = Confirmation and Secondary Assay for Modulators of Hemoglobin Beta Chain Splicing at IVS2 705 locus (AID 930);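 also: HeLa cells stably expressing the EGFP-705 splicing reporter; GFP fluorescence per well restored by corrected splicing of the IVS2-705 intron in EGFP; series mostly up to about 46 µM; % of control where 0% means no effect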
Procedure, shortened: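 Assay measures total GFP intensity per well in HeLa EGFP-705 cells after 2 days with compound; mis-splicing normally truncates EGFP, so fluorescence indicates corrected splicing.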

[9] = target: Muscarinic acetylcholine receptor M1 (Rattus norvegicus) (UniProt P08482); test: qHTS Assay for Antagonists of Acetylcholine Muscarinic M1 Receptor: Kinetic Measurement of Intracellular Calcium Response (AID 943); also: series mostly up to about 35 µM; nearly all actives have a fitted effect of over 75% in size
Procedure, shortened: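 CHO cells expressing rat M1 receptor, Fluo-4 loaded, preincubated 10 min with compound, then stimulated with EC80 carbachol (100 nM final). Kinetic calcium fluorescence over 4 min; response taken as peak over basal signal.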

[10] = target: Pyruvate kinase (Leishmania mexicana) (UniProt Q27686); test: qHTS Validation Assay for Activators of Leishmania Mexicana Pyruvate Kinase (AID 959)
Procedure, shortened: as §1

[11] = qHTS Assay for Identification of Small Molecule Agonists for Hypoxia Response Element Signaling Pathway (AID 914; active = well fitted activation curve with a large enough effect in the signal ratio, with a control signal flat, not every such curve was filed as active; the % refers to the signal ratio; also: % of control where 0% means no effect); conditions: ME-180 (cervical carcinoma) HRE-bla reporter, beta-lactamase ratio, CoCl2, 17 h; activation: stronger effect = higher value
Procedure, shortened: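 Compounds in a titration series were added to ME-180 reporter cells alongside an EC50 level of CoCl2. After 17 hours, beta-lactamase activity was read as the 460nm/530nm emission ratio of CCF4, giving AC50 values.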

CCCCCCCCCCCCCCSCC(=O)O
inactive: Potency [1] | Potency [2] | Potency [3] | Potency [4] | outcome [5]

OC1(c2ccc(Cl)cc2)CCN(Cc2c[nH]c3ccccc23)CC1
inactive: Potency [6] | Potency [4] | outcome [5]

NC1CONC1=O (stereo not drawn)
inactive: Potency [7] | outcome [8]

O=C(O)c1ccccc1Nc1ccccc1
inactive: Potency [7] | Potency [2] | outcome [8] | Potency [9] | Potency [3] | Potency [4] | outcome [5]

CC(=O)NNC(=O)N1Cc2ccccc2Oc2ccc(Cl)cc21
inactive: Potency [6] | Potency [4] | outcome [5]

NC(=O)CC[C@H](N)C(=O)O
inactive: Potency [7] | outcome [8]

CNC(=O)c1cc2c(cn1)[nH]c1ccccc12
inactive: Potency [6] | Potency [9] | Potency [3] | outcome [5] | Potency [10]

CC(C)NC[C@H](O)COc1ccc(CC(N)=O)cc1
inactive: Potency [7] | Potency [2] | outcome [8] | Potency [4] | outcome [5]

Cn1c(=O)c2[nH]c(-c3ccc(S(=O)(=O)O)cc3)nc2n(C)c1=O
inactive: Potency [6] | Potency [2] | Potency [9] | Potency [3] | Potency [4] | outcome [5]

NC(N)=NC(N)=Nc1ccccc1
inactive: Potency [6] | Potency [7] | Potency [2] | outcome [8] | Potency [9] | Potency [3] | Potency [4] | outcome [5]

NCCCCN=C(N)N
inactive: Potency [7] | Potency [2] | outcome [8] | Potency [9] | Potency [3] | Potency [4] | outcome [5]

O=C1OC(=O)C2C3CCC(O3)C12 (stereo not drawn)
inactive: Potency [7] | outcome [8]

CN(C)CCC(c1ccc(Br)cc1)c1ccccn1 (stereo not drawn)
inactive: Potency [7] | outcome [8]

Cn1cc(C(=O)OCC2CCN(CCNS(C)(=O)=O)CC2)c2ccccc21
inactive: Potency [6] | activation [11] 26.2% | Potency [2] | Potency [3] | Potency [4] | outcome [5]
